According to PubChem BioAssay AID1159580 (chemical genetic matrix, 2015):
The whole screen tested about 5,500 compounds, of which about 2,000 (36%) were called active. Inconclusive results (about 18%) are left out. Rule as the data show it: active = normalized growth mostly below about 0.91 (no sharp cut-off); inconclusive = no clear call, values can overlap the other calls; inactive = mostly above about 0.92. This is one part of the list.

Assay: chemical genetic growth profiling, strain panel (AID 1159580);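 also: tested at 20 µM; growth read once vehicle control cultures reached saturation at 30 °C; 1 = growth at the plate median or of vehicle wells; lower values mean less growth of the strain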
Settings: growth OD
[1] = S. cerevisiae deletion strains, locus YAL013W, strain DEP1, active compounds read low
[2] = S. cerevisiae deletion strains, locus YBR229C, strain ROT2, active compounds read low
[3] = S. cerevisiae deletion strains, locus YCL061C, strain MRC1, active compounds read low
[4] = S. cerevisiae deletion strains, locus YDL101C, strain DUN1, active compounds read low
[5] = S. cerevisiae deletion strains, locus YDR150W, strain NUM1, active compounds read low
[6] = S. cerevisiae deletion strains, locus YEL061C, strain CIN8, active compounds read low
[7] = S. cerevisiae deletion strains, locus YGR078C, strain PAC10, active compounds read low
[8] = S. cerevisiae deletion strains, locus YHR030C, strain SLT2, active compounds read low
[9] = S. cerevisiae deletion strains, locus YHR087W, strain rtc3, active compounds read low
[10] = S. cerevisiae deletion strains, locus YJL187C, strain SWE1, active compounds read low
[11] = S. cerevisiae deletion strains, locus YJR043C, strain POL32, active compounds read low
[12] = S. cerevisiae deletion strains, locus YJR075W, strain HOC1, active compounds read low
[13] = S. cerevisiae deletion strains, locus YLR039C, strain RIC1, active compounds read low
[14] = S. cerevisiae deletion strains, locus YLR058C, strain SHM2 (second series), active compounds read low
[15] = S. cerevisiae deletion strains, locus YLR085C, strain ARP6, active compounds read low
[16] = S. cerevisiae deletion strains, locus YLR262C, strain YPT6, active compounds read low
[17] = S. cerevisiae deletion strains, locus YML094W, strain GIM5, active compounds read low
[18] = S. cerevisiae deletion strains, locus YMR219W, strain ESC1, active compounds read low
[19] = S. cerevisiae deletion strains, locus YMR263W, strain SAP30, active compounds read low
[20] = S. cerevisiae deletion strains, locus YMR307W, strain GAS1, active compounds read low
[21] = S. cerevisiae deletion strains, locus YNL153C, strain GIM3, active compounds read low
[22] = S. cerevisiae deletion strains, locus YNL298W, strain CLA4 (second series), active compounds read low
[23] = S. cerevisiae deletion strains, locus YNL322C, strain KRE1, active compounds read low
[24] = S. cerevisiae deletion strains, locus YNR030W, strain Alg12, active compounds read low
[25] = S. cerevisiae deletion strains, locus YPL055C, strain LGE1, active compounds read low
[26] = S. cerevisiae deletion strains, locus YPR135W, strain CTF4, active compounds read low
[27] = S. cerevisiae deletion strains, locus YDL134C, strain PPH21, active compounds read low
[28] = S. cerevisiae deletion strains, locus YKL190W, strain CNB1, active compounds read low
[29] = S. cerevisiae deletion strains, locus YOL006C, strain TOP1, active compounds read low
[30] = S. cerevisiae deletion strains, locus YPL241C, strain CIN2, active compounds read low

Measured: normalized growth

O=C(CSc1nnc(NC(=O)c2cccc([N+](=O)[O-])c2)s1)Nc1ccc2c(c1)OCO2
inactive: [1] 0.991 | [2] 0.995 | [3] 1.01 | [4] 0.986 | [5] 0.982 | [6] 0.982 | [7] 0.991 | [8] 0.985 | [9] 0.997 | [10] 0.995 | [11] 0.977 | [12] 1.02 | [13] 0.976 | [14] 0.985 | [15] 0.996 | [16] 0.985 | [17] 0.948 | [18] 1 | [19] 1.01 | [20] 1.05 | [21] 1.01 | [22] 1 | [23] 0.989 | [24] 1.01 | [25] 0.998 | [26] 0.939

O=C(Nc1nncs1)c1ccncc1
inactive: [1] 0.983 | [2] 1 | [4] 0.999 | [27] 1.02 | [5] 0.946 | [6] 0.999 | [7] 1 | [8] 0.996 | [9] 1 | [10] 0.992 | [11] 1.01 | [12] 0.991 | [28] 1.03 | [13] 1.08 | [14] 1 | [15] 1.04 | [16] 1.05 | [17] 1.02 | [18] 1 | [19] 0.949 | [20] 1.02 | S. cerevisiae deletion strains, locus YNL128W, strain TEP1, active compounds read low 1.02 | [21] 0.995 | [22] 1.07 | [23] 1 | [24] 1.04 | [29] 1.08 | [25] 0.888 | [30] 1.03 | [26] 1.05 | S. cerevisiae strains, strain wild type, active compounds read low 1.04

O=C(Nc1nccs1)c1ccc([N+](=O)[O-])cc1
inactive: [1] 0.979 | [2] 0.97 | [3] 0.992 | [4] 0.972 | [27] 1.01 | [5] 0.984 | [6] 0.968 | [7] 0.973 | [8] 0.977 | [9] 0.973 | [11] 1.02 | [12] 0.924 | [28] 1 | [13] 0.851 | [14] 0.981 | [16] 0.917 | [17] 0.94 | [18] 0.978 | [19] 0.986 | [20] 0.905 | [21] 0.976 | [22] 0.976 | [23] 0.983 | [24] 0.97 | [25] 0.97 | [30] 0.954 | [26] 0.933
active: [15] 0.729 | [29] 0.514
